# Results filed as inconclusive are left out. Values without a mark were called inactive. Activity calls are given as the source filed them. Calls come from the whole dose curve; as a rule, active = well fitted inhibition curve with a large enough effect; inconclusive = small, poorly fitted or top-dose-only effect; inactive = flat fitted curve, though single readings scatter.
# How the values were obtained:
# Assay in all cases: Cytotoxic Profiling of Annotated Libraries Using Quantitative High-Throughput Screening (AID 1296008); note: nearly all actives have a fitted effect of over 60% in size
# Details in all cases: Five cell lines viability, CellTiter-Glo ATP luminescence, 48-72 h; max response: active compounds read low
# CRL-7250 = normal cell line; test system: CRL-7250
# How it was run: (§1)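 Compounds were pin-transferred onto cells and incubated 48 or 72 hr at 37 degree Celsius, 95% humidity. CellTiter-Glo was added, plates sat 10 min at room temperature, then ATP-coupled luminescence was imaged as the viability read-out.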
# HaCat = test system: HaCat
# How it was run: as §1
# HEK293 = test system: HEK293
# How it was run: as §1
# KB-3-1 = test system: KB-3-1
# How it was run: as §1
# % is set by controls: 0 for no effect and ±100 for the full control effect; potency is the fitted concentration of half-maximal effect.
compound,measurement,setting,value
CC(C)NCCCC1(C(N)=O)c2ccccc2-c2ccccc21,outcome,CRL-7250,inactive
same,max response,HaCat,4.87%
O=C(OCCN1CCOCC1)c1cccnc1Nc1cccc(C(F)(F)F)c1,max response,CRL-7250,-4.59%
same,outcome,HaCat,inactive
CC(=O)Oc1ccc(C2(c3ccc(OC(C)=O)cc3)Oc3ccccc3NC2=O)cc1,Potency,CRL-7250,8.41 µM (active)
same,Potency,HEK293,7.5 µM (active)
same,Potency,KB-3-1,18.4 µM (active)
CCCc1ccc(OCC(=O)N2CCN(C(=O)COc3ccc(CCC)cc3OC)CC2)c(OC)c1,max response,CRL-7250,-1.28%
same,max response,HaCat,5%
Cc1nc(C2CCCCC2)c(-c2ccc(S(N)(=O)=O)c(F)c2)o1,max response,CRL-7250,-4.52%
same,outcome,HaCat,inactive
CCC(=O)Oc1ccc2c(c1)CC[C@@H]1[C@@H]2CC[C@@]2(C)[C@H]1C[C@@H](OC(=O)CC)[C@@H]2OC(=O)CC,max response,CRL-7250,-3.71%
same,max response,HaCat,-1.68%
CN(C)C(=O)CNC(=O)Cc1ccccc1,max response,CRL-7250,-7.63%
same,max response,HEK293,-9.26%
same,outcome,KB-3-1,inactive
CCCCC(=O)OCC(=O)[C@H]1[C@H](C)C[C@H]2[C@@H]3C[C@H](F)C4=CC(=O)C=C[C@]4(C)[C@@]3(F)[C@@H](O)C[C@@]21C,max response,CRL-7250,-1.6%
same,max response,HaCat,1.04%
same,max response,KB-3-1,-3.44%
Cc1nn(-c2ccccc2)c(C)c1/C=N/N1CCN(Cc2ccccc2)CC1,max response,CRL-7250,4.78%
same,max response,HaCat,-14.9%
CCc1cc2cc(OC)c(OC)cc2c(Cc2ccccc2)n1,outcome,CRL-7250,inactive
same,outcome,HaCat,inactive
CC(C)(C)c1ccc(C(=O)CCCCl)cc1,outcome,CRL-7250,inactive
same,max response,HaCat,3.33%
